Compound activity (PubChem)
HT1080 IDH1KD tx: HT-1080 IDH1 knockdown cell toxicity (counter line) | 360,000 tested, 2% active | AID 686971 | Potency, µM (highest dose often 46.1 µM), for inactives: at the top dose activity, negative = toxicity, usual class: cytotoxic | HT-1080 IDH1 knockdown viability, ATP luminescence, 48 h;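 note: potency is the fitted concentration of half-maximal effect; 0% = DMSO wells and -100% = cell-free medium wells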
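Using the IDH1-knockdown HT-1080 line run in the same batch and compound series as the NT line, viability after 48 h at 37 °C was determined by CellTiter-Glo luminescence and expressed as % activity.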
HT1080-NT tox: kills 2HG-producing HT-1080-NT fibrosarcoma cells | HT-1080-NT fibrosarcoma viability, CellTiter-Glo ATP luminescence, 48 h | Potency, µM (titrated, usually from 46.1 µM), inactives show at the top dose activity, negative = less viability, usual class: cytotoxic | 360,000 tested, 1.6% active | AID 686970;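 note: NT is the 2HG producing partner of a matched IDH1 knockdown line; potency is the fitted concentration of half-maximal effect; 0% = DMSO-treated cells and -100% = media-only wells without cells; nearly all actives have a fitted effect of over 55% in size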
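Viability of the 2HG-overproducing fibrosarcoma line after 48 hours of compound exposure at 37 degrees C was determined by luminescence with CellTiter-Glo, and concentration-effect curves were then fitted and categorized.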
ALOX12 inh: blocks human arachidonate 12S-lipoxygenase | P18054 | 580,000 tested, 1.1% active | Potency, µM (highest dose often 108 µM), inactives show at the top dose activity change, negative = inhibition, actives largely listed as inhibitors | AID 1671190 | purified 12hLO, xylenol orange hydroperoxide absorbance; note: potency is the fitted concentration of half-maximal effect
Target sequence (P18054 whole entry, looked up): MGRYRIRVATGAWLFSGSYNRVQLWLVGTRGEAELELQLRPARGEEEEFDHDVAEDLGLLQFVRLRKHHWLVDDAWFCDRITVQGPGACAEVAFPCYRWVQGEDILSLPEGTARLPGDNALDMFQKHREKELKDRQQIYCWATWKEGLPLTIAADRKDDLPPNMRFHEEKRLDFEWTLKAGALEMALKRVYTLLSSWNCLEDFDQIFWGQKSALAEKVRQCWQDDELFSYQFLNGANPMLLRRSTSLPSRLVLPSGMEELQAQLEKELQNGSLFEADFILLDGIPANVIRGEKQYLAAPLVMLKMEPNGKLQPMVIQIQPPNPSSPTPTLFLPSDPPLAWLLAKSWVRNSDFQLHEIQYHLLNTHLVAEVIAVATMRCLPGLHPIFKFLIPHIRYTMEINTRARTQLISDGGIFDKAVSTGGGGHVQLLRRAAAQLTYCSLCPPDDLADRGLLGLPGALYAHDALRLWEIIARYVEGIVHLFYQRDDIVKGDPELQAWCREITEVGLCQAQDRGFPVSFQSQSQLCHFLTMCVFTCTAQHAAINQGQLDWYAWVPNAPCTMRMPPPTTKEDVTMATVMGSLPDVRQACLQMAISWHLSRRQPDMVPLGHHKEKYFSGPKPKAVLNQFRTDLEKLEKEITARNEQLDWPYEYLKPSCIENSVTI
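Purified human 12hLO at 150 nM in 25 mM Hepes, 0.01% Triton X-100, pH 7.0, preincubated 15 min at room temperature with compound. Reaction started with 40 uM arachidonic acid, 30 min at room temperature. Hydroperoxide measured by Fe-xylenol orange, 573/405 nm absorbance ratio.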
IL1B secr inh: inflammasome signaling inhibition, IL-1 beta readout; THP-1 LPS/ATP IL-1B secretion, AlphaLISA, 16 h; hits give low values; activity change, % at 57.5 µM; 360,000 tested, 4.7% active; AID 743279; in the data active = activity change below about -50%; inconclusive = mostly about -30% to -49%
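THP-1 cells pretreated 1 hr with compounds (up to 57.5 uM final), then stimulated with LPS (250 ng/mL final) plus ATP (1.25 mM final); secreted IL-1B measured by AlphaLISA after 16 hr, decreased signal indicating inhibition.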
DT40 TDP1 no CPT: qHTS for Inhibitors of human tyrosyl-DNA phosphodiesterase 1 (TDP1): qHTS in cells in absence of CPT | DT40 Tdp1-/- hTDP1 cells, no CPT, ATP luminescence, 48 h | Potency, µM (doses to about 46.2 µM), without a hit: top-dose activity change, negative = growth inhibition, actives largely listed as inhibitors | 420,000 tested, 15% active | AID 686978, 2013; note: potency is the fitted concentration of half-maximal effect; nearly all actives have a fitted effect of over 55% in size
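Stably hTDP1-transfected Tdp1-null chicken DT40 cells were treated with library compounds minus camptothecin and grown for at least 48 hr at 37 °C, after which cellular ATP was quantified by luminescence.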
TDP1 cell CPT: DT40-hTDP1 cell growth loss with CPT; AID 686979; chicken DT40 Tdp1-/-;hTDP1 cells + 20 nM CPT, ATP luminescence, 48 h; Potency, µM (top dose mostly 46.2 µM), inactives show at the top dose activity change, negative = growth inhibition, actives largely listed as inhibitors; 420,000 tested, 12% active; note: potency is the fitted concentration of half-maximal effect; nearly all actives have a fitted effect of over 55% in size
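Chicken DT40 Tdp1-/- cells stably complemented with human TDP1 were seeded at 400 cells/well in medium containing 20 nM camptothecin, exposed to pin-transferred compounds, and grown at 37 °C for at least 48 hr. Viability was read as ATP luminescence.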
Numbers without * were called inactive; [ ] = remark or other dose. Many of the other results were omitted from the sample, so hits are more common in it than they were. Unless noted, calls come from the whole dose curve; as a rule, active = well fitted curve in the direction sought with a large enough effect; inconclusive = small, poorly fitted or top-dose-only effect, or another doubt; inactive = no such curve, though single readings can be large; an effect the other way counts as inactive or inconclusive. Unless noted, % is set by controls: 0 for no effect and ±100 for the full control effect.

How did CCC(C)(C)n1nnnc1CN1CCN(c2nc3cc(OC)ccc3cc2C#N)CC1 do in these assays?
HT1080 IDH1KD tx: -16%; HT1080-NT tox: -13%; ALOX12 inh: inconclusive; IL1B secr inh: -56*; DT40 TDP1 no CPT: 23µM*; TDP1 cell CPT: inconclusive

Results for Cc1cccc(NC(=O)c2ccc3c(c2)CCN3S(C)(=O)=O)c1 ?
HT1080 IDH1KD tx: 5%; HT1080-NT tox: -4%; ALOX12 inh: 3%; IL1B secr inh: -64*; DT40 TDP1 no CPT: -1%; TDP1 cell CPT: -19%

What do the screens show for `COc1ccc(N(CC(=O)Nc2ccc3c(c2)OCO3)S(C)(=O)=O)c(OC)c1`?
HT1080 IDH1KD tx: -7%; HT1080-NT tox: -6%; ALOX12 inh: 0%; IL1B secr inh: 1; DT40 TDP1 no CPT: 0%; TDP1 cell CPT: -22%

What do the screens show for `O=C(c1cccnc1)N1CCCC(c2noc(COc3ccccc3F)n2)C1` (centres undefined)?
ALOX12 inh: 36%

How did CCN(CC)C1CCOC2(CCN(C(=O)c3sc(C)nc3C)CC2)C1 (centres undefined) do in these assays?
ALOX12 inh: 53%

Results for COCCN(C)C[C@@H]1CN(C(=O)c2ccc(C(C)=O)s2)C[C@@H]1CO ?
ALOX12 inh: -4%

Results for COCCN1C=C2C(=O)C(C)(OC(=O)CCc3ccccc3)C(=O)C=C2C=C1c1ccc(C#N)cc1 (centres undefined) ?
HT1080 IDH1KD tx: 5%; HT1080-NT tox: 6%; ALOX12 inh: -6%; IL1B secr inh: 24; DT40 TDP1 no CPT: -26%; TDP1 cell CPT: inconclusive

What do the screens show for `O=C1CS(=O)(=O)C2(C(=O)N(Cc3ccccc3Cl)c3ccccc32)N1c1ccc(F)cc1` (centres undefined)?
ALOX12 inh: -15%; DT40 TDP1 no CPT: 16µM*; TDP1 cell CPT: 15µM*

Results for CC(C)C1C(=O)N(Cc2cn(CC3CCCCC3)nn2)CCS(=O)(=O)N1Cc1ccc(-c2ccc(F)cc2)cc1 (centres undefined) ?
HT1080 IDH1KD tx: inconclusive; HT1080-NT tox: inconclusive; ALOX12 inh: -3%; IL1B secr inh: -23; DT40 TDP1 no CPT: 9.2µM*; TDP1 cell CPT: -20%

What do the screens show for `CC(=O)Nc1cccc(-c2nnc(SCC(=O)c3ccc([N+](=O)[O-])cc3)o2)c1`?
ALOX12 inh: -23%

Results for O=S(=O)(Nc1nc2ccccc2nc1Nc1ccc(Br)cc1)c1cccs1 ?
ALOX12 inh: -66%

How did COc1ccc(N2CCN(CCCNC(=O)c3sc4ncccc4c3-n3cccc3)CC2)cc1 do in these assays?
ALOX12 inh: 2%; DT40 TDP1 no CPT: inconclusive; TDP1 cell CPT: inconclusive

Results for CCC(=O)OC1(C(C)=O)CCC2C3CCC4=CC(=O)CCC4(C)C3CCC21C (centres undefined) ?
HT1080 IDH1KD tx: -23%; HT1080-NT tox: -13%; ALOX12 inh: 1%; IL1B secr inh: -26; DT40 TDP1 no CPT: 23µM*; TDP1 cell CPT: -98%

How did CC(=O)NCC1CCCN(Cc2cn(-c3ccccc3F)nc2-c2cc(C)sc2C)C1 (centres undefined) do in these assays?
HT1080 IDH1KD tx: -13%; HT1080-NT tox: 4%; ALOX12 inh: -9%; IL1B secr inh: -56*; DT40 TDP1 no CPT: -23%; TDP1 cell CPT: inconclusive

How did O=[N+]([O-])c1ccc(/C=C/c2ccc3cccc([N+](=O)[O-])c3n2)cc1 do in these assays?
HT1080 IDH1KD tx: inconclusive; HT1080-NT tox: -22%; ALOX12 inh: -29%; IL1B secr inh: -3; DT40 TDP1 no CPT: inconclusive; TDP1 cell CPT: -24%

Results for O=C(CCS(=O)(=O)c1ccccc1)Nc1cccc(-c2nc3ccccc3s2)c1 ?
HT1080 IDH1KD tx: -29%; HT1080-NT tox: -12%; ALOX12 inh: 2%; IL1B secr inh: 103; DT40 TDP1 no CPT: 18µM*; TDP1 cell CPT: inconclusive

How did CN(C#N)c1nc(Cl)nc(Nc2cccc(Cl)c2)n1 do in these assays?
HT1080 IDH1KD tx: -5%; HT1080-NT tox: -2%; ALOX12 inh: -25%; IL1B secr inh: -91*; DT40 TDP1 no CPT: inconclusive; TDP1 cell CPT: inconclusive

Results for CC1=NN(c2ccccc2)C(=O)C1C=Nc1ccccc1O (centres undefined) ?
HT1080 IDH1KD tx: inconclusive; HT1080-NT tox: inconclusive; ALOX12 inh: 2%; IL1B secr inh: 167; DT40 TDP1 no CPT: 18µM*; TDP1 cell CPT: inconclusive

What do the screens show for `COc1ccc(-c2noc(CSc3nnc(-c4ccncc4)n3-c3ccc(OC)cc3)n2)cc1`?
ALOX12 inh: -10%; DT40 TDP1 no CPT: inconclusive; TDP1 cell CPT: 23µM*

Results for CC(C)C[C@H]1CN([C@@H](Cc2ccc(O)cc2)CN2CCC[C@H]2CN2C(=O)C(=O)NC[C@@H]2Cc2ccccc2)C(=O)C(=O)N1CC1CCCCC1 ?
HT1080 IDH1KD tx: -29%; HT1080-NT tox: -19%; ALOX12 inh: inconclusive; IL1B secr inh: inconclusive; DT40 TDP1 no CPT: 21µM*; TDP1 cell CPT: inconclusive

How did O=C(/C=C/c1ccc(Cl)cc1)c1ccccc1O do in these assays?
ALOX12 inh: -25%

How did O=C(N/N=C/c1cccc([N+](=O)[O-])c1O)C(O)(c1ccccc1)c1ccccc1 do in these assays?
HT1080 IDH1KD tx: inconclusive; HT1080-NT tox: -23%; ALOX12 inh: 0%; IL1B secr inh: 38; DT40 TDP1 no CPT: 26µM*; TDP1 cell CPT: inconclusive

How did CCOC(=O)C1(Cc2ccc(Cl)cc2)CCN(C(=O)c2cnc(C)cn2)CC1 do in these assays?
HT1080 IDH1KD tx: -4%; HT1080-NT tox: 0%; ALOX12 inh: -3%; IL1B secr inh: 32; DT40 TDP1 no CPT: 23µM*; TDP1 cell CPT: inconclusive

What do the screens show for `CCN(C(=O)C(C)N(C)CC(=O)Nc1cccc(F)c1)C1CCCCC1` (centres undefined)?
ALOX12 inh: -16%

What do the screens show for `CCOc1ccc(NC(=O)Cn2c(=O)oc3cc(S(=O)(=O)NC4CCCC4)ccc32)cc1`?
ALOX12 inh: -11%; DT40 TDP1 no CPT: 12µM*; TDP1 cell CPT: 15µM*
